From PubChem BioAssay (NCATS)
Results filed as inconclusive are left out. Calls of active or inactive are those of the source. Calls come from the whole dose curve; as a rule, active = well fitted curve in the direction sought with a large enough effect; inconclusive = small, poorly fitted or top-dose-only effect, or another doubt; inactive = no such curve, though single readings can be large; an effect the other way counts as inactive or inconclusive.

Assays:
[1] = target: Metallo-beta-lactamase type 2 (Klebsiella pneumoniae) (UniProt C7C422); assay: qHTS to identify inhibitors of the New Delhi Metallo-beta-lactamase (NDM): assay validation screen against the NCATS LOPAC Collection (AID 1794843);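 note: nitrocefin turnover by NDM-1 measured as 485 nm absorbance at plateau; % is set by controls: 0 for no effect and ±100 for the full control effect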
Outline: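 Nitrocefin hydrolysis (50 uM substrate stock) by NDM-1, 2 nM final, was followed by 485 nm absorbance after compound preincubation; buffer was 50 mM HEPES pH 7.0, 1 uM ZnSO4, 0.01% Tween20.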

[2] = target: Glutathione peroxidase 1 (Homo sapiens) (UniProt P07203); assay: Primary qHTS Assay for Inhibitors of Recombinant Selenoprotein Glutathione Peroxidase 1 (GPX1) (AID 1845191); note: nearly all actives have a fitted effect of over 65% in size; for activity, negative = inhibition: % is set by controls: 0 for no effect and ±100 for the full control effect
Outline: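 NADPH consumption tracked by fluorescence at 340/450 nm between t=0 and t=15 min, room temperature. Final mix: 10 nM GPX1, 100 nM glutathione reductase, 1 mM GSH, 0.5 mM NADPH, 0.5 mM cumene hydroperoxide, 0.01% BSA; 30 min compound–enzyme preincubation.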

[3] = target: Phospholipid hydroperoxide glutathione peroxidase GPX4 (Homo sapiens) (UniProt P36969); assay: Primary qHTS Assay for Inhibitors of Recombinant Selenoprotein Glutathione Peroxidase 4 (GPX4) (AID 1845192); conditions: outcome: dose series up to 50 µM unless noted; note: nearly all actives have a fitted effect of over 65% in size
Outline: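 NADPH consumption followed by fluorescence at 340/450 nm, t=0 and after 15 min at room temperature. Reaction started with cumene hydroperoxide (0.5 mM final) after 30 min compound–GPX4 preincubation; final 200 nM GPX4, 100 nM GR, 1 mM GSH, 0.5 mM NADPH.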

[4] = qHTS profiling for inhibitors of Plasmodium falciparum proliferation (AID 504749); note: potency is the fitted concentration of half-maximal effect;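 for activity, negative = inhibition: 0% = DMSO vehicle and full inhibition = artemisinin control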; for all read-outs here: nearly all actives have a fitted effect of over 60% in size; conditions: P. falciparum in erythrocytes, SYBR Green DNA, 72 h; for activity, negative = inhibition: at 28.7 µM (top of the series)
Outline: (§1)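 In a 72 h erythrocytic culture (37 C, humidified, 5% CO2) at 2.5% hematocrit and 0.3% starting parasitemia, compounds were tested; SYBR Green I in detergent lysis buffer stained parasite DNA overnight.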

3D7 = assay: as above; conditions: P. falciparum in erythrocytes, SYBR Green DNA, 72 h; series mostly up to 28.7 µM
Outline: as §1

7G8 = assay: as above; conditions: P. falciparum in erythrocytes, SYBR Green DNA, 72 h; series mostly up to 28.7 µM
Outline: as §1

AA1029 = assay: as above; conditions: P. falciparum in erythrocytes, SYBR Green DNA, 72 h; series mostly up to 28.7 µM
Outline: as §1

AS120 = assay: as above; conditions: P. falciparum in erythrocytes, SYBR Green DNA, 72 h; series mostly up to 28.7 µM
Outline: as §1

ATS189 = assay: as above; conditions: P. falciparum in erythrocytes, SYBR Green DNA, 72 h; series mostly up to 28.7 µM
Outline: as §1

ATS95 = assay: as above; conditions: P. falciparum in erythrocytes, SYBR Green DNA, 72 h; series mostly up to 28.7 µM
Outline: as §1

C2A = assay: as above; conditions: P. falciparum in erythrocytes, SYBR Green DNA, 72 h; series mostly up to 28.7 µM
Outline: as §1

Phospholipid hydroperoxide glutathione peroxidase GPX4 (Homo sapiens), sequence (P36969 whole entry, looked up): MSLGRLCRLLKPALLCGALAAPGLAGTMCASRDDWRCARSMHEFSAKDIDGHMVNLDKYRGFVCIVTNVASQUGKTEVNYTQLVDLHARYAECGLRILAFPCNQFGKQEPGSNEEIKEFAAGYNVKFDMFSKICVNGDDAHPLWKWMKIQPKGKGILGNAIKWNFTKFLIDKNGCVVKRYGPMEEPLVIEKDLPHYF
Metallo-beta-lactamase type 2 (Klebsiella pneumoniae), sequence (C7C422 whole entry, looked up): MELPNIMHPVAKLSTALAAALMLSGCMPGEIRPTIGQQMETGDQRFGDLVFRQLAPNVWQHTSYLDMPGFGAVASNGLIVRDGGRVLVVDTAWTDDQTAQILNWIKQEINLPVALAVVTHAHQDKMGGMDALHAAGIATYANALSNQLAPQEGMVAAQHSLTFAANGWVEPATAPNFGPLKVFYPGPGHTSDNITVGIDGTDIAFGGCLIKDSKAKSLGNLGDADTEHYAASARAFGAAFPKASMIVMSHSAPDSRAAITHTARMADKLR
Glutathione peroxidase 1 (Homo sapiens), sequence (P07203 whole entry, looked up): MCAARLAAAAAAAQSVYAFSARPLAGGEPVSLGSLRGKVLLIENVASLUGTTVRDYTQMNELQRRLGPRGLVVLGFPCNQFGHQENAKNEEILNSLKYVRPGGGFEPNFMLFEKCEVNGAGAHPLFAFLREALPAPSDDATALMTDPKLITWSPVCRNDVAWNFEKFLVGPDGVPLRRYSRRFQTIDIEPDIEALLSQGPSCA

Cc1ccc(S(=O)(=O)NC(=O)NN2CCCCCC2)cc1
inactive: Potency [1] | Potency [2] | outcome [3] | activity, negative = inhibition ([4]; parasite line A) -5.36% | activity, negative = inhibition ([4]; parasite line B) 12.1% | Potency (3D7) | Potency (7G8) | Potency (AA1029) | Potency (AS120) | Potency (ATS189) | Potency (ATS95) | Potency (C2A)

O=C(O)CN(CCOCCOCCN(CC(=O)O)CC(=O)O)CC(=O)O
inactive: Potency [1] | Potency [2] | outcome [3] | activity, negative = inhibition ([4]; parasite line A) 8.03% | activity, negative = inhibition ([4]; parasite line B) 13.7% | Potency (3D7) | Potency (7G8) | Potency (AA1029) | Potency (AS120) | Potency (ATS189) | Potency (ATS95) | Potency (C2A)

O=C(CCNNC(=O)c1ccncc1)NCc1ccccc1
inactive: Potency [1] | Potency [2] | outcome [3] | activity, negative = inhibition ([4]; parasite line A) 13.9% | activity, negative = inhibition ([4]; parasite line B) 17% | Potency (3D7) | Potency (7G8) | Potency (AA1029) | Potency (AS120) | Potency (ATS189) | Potency (ATS95) | Potency (C2A)

CCN1CCC[C@H]1CNC(=O)c1c(O)c(Cl)cc(Cl)c1OC
inactive: Potency [1] | Potency [2] | outcome [3] | activity, negative = inhibition ([4]; parasite line A) 0.765% | activity, negative = inhibition ([4]; parasite line B) 14.7% | Potency (3D7) | Potency (7G8) | Potency (AA1029) | Potency (AS120) | Potency (ATS189) | Potency (ATS95) | Potency (C2A)

Cc1ccc(=O)n(-c2ccccc2)c1
inactive: Potency [1] | Potency [2] | outcome [3] | activity, negative = inhibition ([4]; parasite line A) 12.4% | activity, negative = inhibition ([4]; parasite line B) 18.6% | Potency (3D7) | Potency (7G8) | Potency (AA1029) | Potency (AS120) | Potency (ATS189) | Potency (ATS95) | Potency (C2A)

CN=C(NC#N)NCCSCc1nc[nH]c1C
inactive: Potency [1] | Potency [2] | outcome [3] | activity, negative = inhibition ([4]; parasite line A) -4.42% | activity, negative = inhibition ([4]; parasite line B) -7.15% | Potency (3D7) | Potency (7G8) | Potency (AA1029) | Potency (AS120) | Potency (ATS189) | Potency (ATS95) | Potency (C2A)

CN(C)C(=O)Oc1ccc[n+](C)c1
inactive: Potency [1] | Potency [2] | outcome [3] | activity, negative = inhibition ([4]; parasite line A) 4.28% | activity, negative = inhibition ([4]; parasite line B) 5.75% | Potency (3D7) | Potency (7G8) | Potency (AA1029) | Potency (AS120) | Potency (ATS189) | Potency (ATS95) | Potency (C2A)

CC(=O)[C@@]1(O)CC[C@H]2[C@@H]3CCC4=CC(=O)CC[C@]4(C)[C@H]3CC[C@@]21C
inactive: Potency [1] | Potency [2] | outcome [3] | activity, negative = inhibition ([4]; parasite line A) -9.44% | activity, negative = inhibition ([4]; parasite line B) 1.51% | Potency (3D7) | Potency (7G8) | Potency (AA1029) | Potency (AS120) | Potency (ATS189) | Potency (ATS95) | Potency (C2A)

COc1cc2c(cc1OC)-c1cc(=Nc3c(C)cc(C)cc3C)n(C)c(=O)n1CC2
inactive: Potency [1] | Potency [2] | outcome [3]
active: Potency ([4]; parasite line A) 2820 nM | Potency ([4]; parasite line B) 2510 nM | Potency (3D7) 2510 nM | Potency (7G8) 891 nM | Potency (AA1029) 2820 nM | Potency (AS120) 3550 nM | Potency (ATS189) 7940 nM | Potency (ATS95) 3550 nM | Potency (C2A) 2820 nM

CCn1cc(C(=O)O)c(=O)c2cc3c(cc21)OCO3
inactive: Potency [1] | Potency [2] | outcome [3] | activity, negative = inhibition ([4]; parasite line A) -8.68% | activity, negative = inhibition ([4]; parasite line B) -3.36% | Potency (3D7) | Potency (AA1029) | Potency (AS120) | Potency (ATS189) | Potency (ATS95) | Potency (C2A)

CCCCCN(CCCCC)C(=O)C(CCC(=O)O)NC(=O)c1ccc(Cl)c(Cl)c1 (configuration not stated)
inactive: Potency [1] | Potency [2] | outcome [3] | activity, negative = inhibition ([4]; parasite line A) 16.8% | activity, negative = inhibition ([4]; parasite line B) 7.13% | Potency (3D7) | Potency (7G8) | Potency (AA1029) | Potency (AS120) | Potency (ATS189) | Potency (ATS95) | Potency (C2A)

O=C1CC2(CCCC2)CC(=O)N1CCCCN1CCN(c2ncccn2)CC1
inactive: Potency [1] | Potency [2] | outcome [3] | activity, negative = inhibition ([4]; parasite line A) 11.6% | activity, negative = inhibition ([4]; parasite line B) 9.29% | Potency (3D7) | Potency (AA1029) | Potency (AS120) | Potency (ATS189) | Potency (ATS95) | Potency (C2A)

C[C@]12CCC(=O)C=C1CC[C@@H]1[C@@H]2CC[C@@]2(C)[C@H]1CC[C@]2(O)C(=O)CO
inactive: Potency [1] | Potency [2] | outcome [3] | activity, negative = inhibition ([4]; parasite line A) -9.28% | activity, negative = inhibition ([4]; parasite line B) 20.5% | Potency (3D7) | Potency (AA1029) | Potency (AS120) | Potency (ATS189) | Potency (ATS95) | Potency (C2A)

CN(C)CCN(Cc1cccs1)c1ccccn1
inactive: Potency [1] | Potency [2] | outcome [3] | activity, negative = inhibition ([4]; parasite line A) 5.46% | activity, negative = inhibition ([4]; parasite line B) 6.28% | Potency (3D7)
active: Potency (AA1029) 10000 nM | Potency (AS120) 12600 nM

Cc1ccc(Cl)c(Nc2ccccc2C(=O)O)c1Cl
inactive: Potency [1] | Potency [2] | outcome [3] | activity, negative = inhibition ([4]; parasite line A) -0.156% | activity, negative = inhibition ([4]; parasite line B) -3.06% | Potency (3D7) | Potency (7G8) | Potency (AA1029) | Potency (AS120) | Potency (ATS189) | Potency (ATS95) | Potency (C2A)

CNC1(C)C2CCC(C2)C1(C)C (configuration not stated)
inactive: Potency [1] | Potency [2] | outcome [3] | activity, negative = inhibition ([4]; parasite line A) 6.34% | activity, negative = inhibition ([4]; parasite line B) 5.34% | Potency (3D7) | Potency (7G8) | Potency (AA1029) | Potency (AS120) | Potency (ATS189) | Potency (ATS95) | Potency (C2A)

NC/C=C/C(=O)O
inactive: Potency [1] | Potency [2] | outcome [3] | activity, negative = inhibition ([4]; parasite line A) 13.5% | activity, negative = inhibition ([4]; parasite line B) 11.1% | Potency (3D7) | Potency (7G8) | Potency (AA1029) | Potency (AS120) | Potency (ATS189) | Potency (ATS95) | Potency (C2A)
